# The list is not random: actives were taken first. Their share in the collection is about 22%.
# Pf growth 96h – P. falciparum growth inhibition at 96 hours | P. falciparum luciferase reporter growth, 96 h | Potency, µM (highest dose often 28.7 µM), actives largely listed as inhibitors | 320,000 tested, 6.9% active | AID 504834
#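 P. falciparum expressing integrated firefly luciferase, in erythrocytes at 2% hematocrit, 0.05% parasitemia, incubated with compounds 96 h at 37 C, 5% CO2. Growth inhibition read as loss of luminescence; two-generation exposure targets delayed-death apicoplast inhibitors.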
# Shiga toxin inh – Shiga toxin inhibition; Vero cells, Shiga toxin protein synthesis inhibition reporter; inhibition, % at 38.7 µM; 290,000 tested, 9.2% active; in the data active = inhibition mostly above about 28%, no sharp cut-off; inactive = mostly below about 43%
# Pf growth 48h – P. falciparum growth inhibition at 48 hours (one generation); P. falciparum luciferase growth in erythrocytes, 48 h; Potency, µM (doses to about 28.7 µM), usual class: inhibitors; 310,000 tested, 5.9% active; AID 504832
#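 Growth was read as firefly luciferase luminescence after a 48 h, 37 C, 5% CO2 exposure of compounds to reporter-bearing P. falciparum cultures (0.1% parasitemia, 2% hematocrit final) in Albumax-supplemented RPMI 1640.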
# CHX counter – affects cycloheximide protein synthesis inhibition readout, counter-screen | cell reporter, cycloheximide protein synthesis inhibition counterscreen | max response, % | 300,000 tested, 12% active | AID 2314; in the data active = max response mostly above about 13%, no sharp cut-off; inactive = mostly below about 14%; also: read at 38.3 µM for the half of the compounds with a filed dose
# LmPK inh – LmPK (Leishmania mexicana) enzyme inhibition. Q27686. purified LmPK, Kinase-Glo ATP luminescence, 1 h. Potency, µM (doses to about 57.5 µM), actives largely listed as inhibitors. 290,000 tested, 0.37% active. AID 1721
# Target sequence (Q27686 whole entry, looked up): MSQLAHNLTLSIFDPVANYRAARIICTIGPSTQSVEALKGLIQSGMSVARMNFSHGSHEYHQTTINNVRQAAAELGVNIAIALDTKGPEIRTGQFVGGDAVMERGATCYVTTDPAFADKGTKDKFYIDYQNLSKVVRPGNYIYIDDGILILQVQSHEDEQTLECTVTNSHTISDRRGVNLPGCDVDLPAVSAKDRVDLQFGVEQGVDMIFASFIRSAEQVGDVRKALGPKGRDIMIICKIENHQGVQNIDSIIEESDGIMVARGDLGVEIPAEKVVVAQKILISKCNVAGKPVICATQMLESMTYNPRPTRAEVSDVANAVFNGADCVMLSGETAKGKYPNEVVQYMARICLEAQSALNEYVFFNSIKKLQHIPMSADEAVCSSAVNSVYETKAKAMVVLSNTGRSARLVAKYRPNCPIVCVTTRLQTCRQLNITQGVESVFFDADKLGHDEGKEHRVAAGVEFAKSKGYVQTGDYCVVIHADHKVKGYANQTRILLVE
#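 Kinase-Glo luminescence read after 1 h RT reaction of 0.1 nM LmPK with 0.5 mM PEP and 0.1 mM ADP. Activity scaled between uninhibited and enzyme-free controls.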
# A number is an active result; . = inactive; ? = inconclusive; / = no result shown; + = active, no number; [ ] = another dose, or the depositor's remark. Unless noted, calls follow the shape of the dose curve; as a rule, active = well fitted inhibition curve with a large enough effect; inconclusive = small, poorly fitted or top-dose-only effect, or another doubt; inactive = no such curve, though single readings can be large or run the other way.
SMILES,Pf growth 96h,Shiga toxin inh,Pf growth 48h,CHX counter,LmPK inh
O=C(O)CNS(=O)(=O)c1ccc(C2CCCCC2)cc1,0.47µM,.,.[5.75 µM],.,.
O=C(CN1C(=O)c2ccc([N+](=O)[O-])cc2C1=O)NCc1ccc(C(=O)O)cc1,.,/,.,.,.
COCCN1Cc2cc3cc(C)ccc3nc2SC1=Nc1cccc(OC)c1,.,.,15µM,.,.
Cc1ccc(/C=C/C(=O)Nc2cc(C)on2)cc1,?,62,?,58,.
CCCN(CCC)CCNC(=O)C1CCN(Cc2nc(-c3ccc(Cl)cc3)oc2C)CC1,?,.,4.65µM,.,.
O=C(Cn1nnc(-c2ccc(OCc3ccccc3F)cc2)n1)N1CCOCC1,/,+,.,21,.
O=C(Nc1ccc(Oc2cccnc2)cc1)C1CCN(Cc2ccccc2)CC1,?,.,?,.,.
Cc1cccc(N2CCN(C(=O)CCC(=O)N3CCOc4ccc(Cl)cc43)CC2C)c1 (configuration not stated),9.3µM,.,.,.,.
O=C(Nc1ncn[nH]1)c1cccc(F)c1,1.47µM,/,.,/,/
S=C(c1ccc(-c2cc(Cl)ccc2Cl)o1)N1CCOCC1,.,.,?,.,.
CCC(C)NS(=O)(=O)c1ccc(OCC(=O)NCc2ccccn2)cc1 (configuration not stated),.,.,.,.,.
CCc1ccc2[nH]c(=O)c(-c3ccccc3)c(O)c2c1,?,/,.,.,.
CCCc1cc(=O)oc2c(C)c(OCC(=O)Nc3ccc(CN4CCOCC4)cc3)ccc12,4.1µM,.,?,.,.
O=C(Cc1ccc2cccnc2c1)c1ccc(O)cc1O,/,34,/,29,.
O=C(NCCn1cc(SCc2ccccc2)c2ccccc21)c1c(F)cccc1F,?,.,.,.,.
COC(=O)c1sc2nc(SCc3cccc(Cl)c3)n(N)c(=O)c2c1C,9.3µM,.,.,.,.
CC(CC12CC3CC(CC(C3)C1)C2)NCc1ccccc1O (configuration not stated),9.3µM,/,?,.,.
COc1cccc(CNC(=O)CSc2nnc3c(n2)[nH]c2ccc(C)cc23)c1,.,.,.,.,.
COc1ccc(Cn2nnc(C(=O)Nc3ccc(F)cc3)c2N)cc1,1.9µM,.,.,.,.
CN1CCN(CCOc2cccc(Cl)c2)CC1,10µM,.,.,.,.
COc1ccc(/C(C)=N/NC(=O)CNC(=O)c2cccs2)cc1,.,.,.,.,.
Cc1ccc(-n2ncc3c(=O)n(CC(=O)NC4CCCC4)cnc32)cc1C,/,.,.,.,.
Cc1ccc(NC(=O)CN(C)C(=O)CSc2nnc(N)s2)cc1,.,/,.,/,/
CCOC(=O)CSc1nnc(-c2ccc3ncccc3c2)n1C,.,.,12µM,.,.
Cc1cc2c(cc1Cl)C(c1ccccc1C)CC(=O)O2 (configuration not stated),/,.,/,.,/
SMILES,Pf growth 96h,Shiga toxin inh,Pf growth 48h,CHX counter,LmPK inh
COc1ccc(C(=O)C(=O)c2ccc(OCCO)cc2)cc1,.,/,.,/,/
CCCOc1ccc(C(=O)Nc2ccc3c(c2)OCCO3)cc1,.,72.8,.,36.4,.
O=C(c1cc(C2CC2)on1)N1CCN(c2ccccc2)CC1,?,46.7,/,24.0,.
O=C1CCC(=O)N1OCCCOc1ccc(Br)cc1Cl,.,.,.,30,.
CNC(=S)N1N=C(c2ccc(C)cc2)CC1c1ccc(Br)cc1 (configuration not stated),?,.,/,.,.
CC1CC1C(=O)Nc1nc(-c2cccs2)c(-c2cccs2)s1 (configuration not stated),.,.,.,19,.
O=S(=O)(Nc1cccc2ccccc12)c1cccc2ccccc12,/,.,/,.,/
CCOC(=O)c1sc(Nc2nc3c(OC)cccc3s2)cc1C,.,108,.,53,.
CCN(C(=O)Cc1c(C(=O)O)[nH]c2ccccc12)c1ccc(OC)cc1,.,.,.,.,.
COc1cc(NC(=O)CN2C(=O)c3ccccc3Sc3ccc(C(=O)N4CCOCC4)cc32)cc(OC)c1OC,?,.,6.6µM,.,.
COc1cc2c(=O)n(CC3CCCO3)c(=O)n(CC(=O)Nc3ccccc3)c2cc1OC (configuration not stated),?,.,.,.,.

# Screening data as filed in PubChem BioAssay.
